GLP1R cytotox – qHTS of GLP-1 Receptor Inverse Agonists: Cytotox Screen; AID 624418, 2012; Potency, µM (doses to about 38.3 µM), inactives show at the top dose activity change, negative = inhibition, usual class: inhibitors; HEK293 cAMP-luciferase reporter cells, luminescence, 24 h; 410,000 tested, 0.13% active;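 further: loss of luciferase light is scored as toxicity; on the % scale 0 is the no-effect control and ±100 the full control effect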
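Seeding density was 200 cells/uL; after overnight-length (12 h) culture, 23 nL compounds went on for 24 h at 37 °C. Readout used a luciferase detection reagent, luminescence taken after 12 min at room temperature.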
GLP-1R inv ag – qHTS of GLP-1 Receptor Inverse Agonists (Inhibition Mode). HEK293 GLP-1R CRE-luciferase, luminescence, 24 h; GLP-1R form is constitutively active. Potency, µM (doses to about 38.3 µM), for the others: at the highest dose activity change, negative = inhibition, most hits filed as inhibitors. 410,000 tested, 1.6% active; further: on the % scale 0 is the no-effect control and ±100 the full control effect; nearly all actives have a fitted effect of over 55% in size
Target sequence (P43220 whole entry, looked up): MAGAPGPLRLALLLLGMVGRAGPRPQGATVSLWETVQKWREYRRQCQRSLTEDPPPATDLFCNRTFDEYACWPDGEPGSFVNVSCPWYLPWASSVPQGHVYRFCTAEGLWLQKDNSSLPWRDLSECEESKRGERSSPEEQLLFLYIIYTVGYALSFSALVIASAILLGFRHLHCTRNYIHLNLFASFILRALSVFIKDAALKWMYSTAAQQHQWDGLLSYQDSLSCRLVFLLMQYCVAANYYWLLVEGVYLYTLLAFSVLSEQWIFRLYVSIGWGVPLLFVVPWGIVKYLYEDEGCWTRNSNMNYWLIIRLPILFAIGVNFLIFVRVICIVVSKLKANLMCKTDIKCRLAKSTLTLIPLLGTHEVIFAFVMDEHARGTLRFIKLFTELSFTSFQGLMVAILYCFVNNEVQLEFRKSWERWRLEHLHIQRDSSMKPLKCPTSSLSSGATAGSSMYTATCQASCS
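Readout was luciferase luminescence, measured 12 min after detection reagent at room temperature. Beforehand, GLP-1R reporter HEK293 cells had sat 12 h, then received compounds for 24 hr at 37 deg C.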
GLP1R ag – qHTS of GLP-1 Receptor Agonists; Glucagon-like peptide 1 receptor (Homo sapiens), P43220; HEK293 GLP-1R CRE-luciferase, luminescence, 4-6 h; cells express a hypersensitive GLP-1R form; Potency, µM (titrated, usually from 45.6 µM), inactives show at the top dose activation, hits mostly activators; 380,000 tested, 0.007% active; further: % of control where 0% means no effect
BRCA1 expr act – qHTS Assay to Identify Small Molecule Activators of BRCA1 Expression. MCF7-BRCA1-FFLuc reporter, luminescence, 48 h; response scale: scaled: vehicle 0%, 10 µM genistein 100%. Potency, µM (highest dose often 46.1 µM), inactives show at the top dose activation, usual class: activators. 380,000 tested, 1.1% active. AID 624202, 2012; further: nearly all actives have a fitted effect of over 80% in size
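Luminescence from a BRCA1-driven firefly luciferase in MCF7 cells was the read-out, taken 15 min after substrate addition following 48 h compound exposure at 37 °C. Data were normalized to a 10 microM genistein control and DMSO vehicle.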
Mito fusion yeast – qHTS Assay for Small Molecule Inhibitors of Mitochondrial Division or Activators of Mitochondrial Fusion | S. cerevisiae fusion-defective mutant growth rescue, CellTiterGlo 48 h | 320,000 tested, 0.23% active | Potency, µM (titrated, usually from 46.1 µM), without a hit: at the top dose growth rescue (activation), most hits filed as activators; further: % of control where 0% means no effect; nearly all actives have a fitted effect of over 45% in size
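S. cerevisiae fusion-defective temperature-sensitive mutants (e.g. fzo1-1, mgm1-5) grown 48 h at 37C in YPEG (ethanol/glycerol non-fermentable) medium with 23 nl compound per well; growth rescue read as CellTiterGlo luminescence.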
Starred values were filed as active, the others as inactive; ? = inconclusive; . = no result shown. A selection: hits, their analogues and other compounds. The true share with any hit is near 2.8%. The call rests on the fitted dose curve; in most records, active means well fitted curve in the direction sought with a large enough effect; inconclusive means small, poorly fitted or top-dose-only effect, or another doubt; inactive means no such curve, though single readings can be large; an effect the other way counts as inactive or inconclusive. Potency means the concentration at half of the fitted maximal effect.

SMILES	GLP1R cytotox	GLP-1R inv ag	GLP1R ag	BRCA1 expr act	Mito fusion yeast
COc1ccccc1NC(=O)Nc1ccc2c(c1)CCC2	-5.5%	?	11.0%	2.82µM*	-8.0%
CN(C)CCNC(C(=O)Nc1cc(Cl)cc(Cl)c1)c1ccccc1 (configuration not stated)	3.0%	?	5.7%	-35.7%	11.7%
CC(=O)c1cc(F)ccc1OCC(=O)Nc1ccc2c(c1)OCO2	4.4%	-25.3%	-2.3%	1.26µM*	.
CCc1ccc(NC(=S)N2CCN(C)CC2)cc1	-9.8%	2.0%	0.9%	11.2µM*	-10.8%
CCNc1nc(Cl)nc(NCc2ccccc2)n1	8.2%	15.2%	-8.9%	-2.3%	-1.7%
COc1cccc(-c2nnc3n2N=C(C(C)(C)C)CS3)c1	-21.7%	11.2µM*	-17.7%	-90.7%	13.1%
CCOC(=O)c1ccc(N2CCN(c3ccccc3F)CC2)c(NC(=O)Nc2ccccc2)c1	0.8%	2.51µM*	4.1%	-24.1%	2.7%
COc1ccc(-c2nc(CSCC(=O)NCC3CCCO3)c(C)o2)cc1OC (configuration not stated)	-26.9%	9.3%	19.3%	-1.4%	-0.1%
O=C(Nc1ccccc1)c1ccc(NC(=O)C2CC2)cc1	-18.4%	-5.4%	-1.8%	3.98µM*	-1.4%
CCNC(=S)NNC(=O)c1cc(-c2cccc(C)c2)nc2ccccc12	-15.4%	-0.7%	-10.5%	4.47µM*	-10.1%
COc1ccccc1NS(=O)(=O)c1ccc(NC(=O)Cc2cccs2)cc1	-1.4%	10.4%	15.9%	-4.7%	-8.0%
COc1ccc(S[C@@H](CCN2CC[C@H](C)CCC2=O)c2ccccc2)cc1	0.5%	10µM*	3.6%	-8.7%	?
O=C1NC(=O)c2cc(Oc3ccc([N+](=O)[O-])cc3)ccc21	-12.4%	3.0%	-5.4%	-3.4%	6.6%
O=[N+]([O-])c1cc2ncccc2c2ncccc12	?	3.16µM*	1.9%	-24.6%	.
CC(C(=O)Nc1ccccc1-c1ccccc1)N1CCCCC1 (configuration not stated)	3.9%	10µM*	0.4%	-57.6%	-0.3%
COc1cccc(CN(C)C(=O)c2sccc2-c2ccccc2)c1OC	-3.4%	?	2.2%	-8.0%	0.9%
COc1ccc(CC2S/C(=N/N=C/c3ccccc3O)NC2=O)cc1 (configuration not stated)	?	2.51µM*	-0.9%	-57.6%	9.6%
O=C(c1ccco1)N1CCN(C(=O)c2ccc(-c3ccccc3Cl)o2)CC1	-15.0%	-15.0%	21.6%	8.91µM*	23.5%
C[C@@H]1CN([C@@H](C)CO)C(=O)CCCn2nncc2CO[C@@H]1CN(C)C(=O)Nc1ccc(C(F)(F)F)cc1	-5.9%	-6.8%	-1.9%	2.9%	.
Cc1cc(Nc2cccc(Cl)c2)nc2ccc(NC(=O)c3cccnc3)cc12	?	?	-6.1%	-81.3%	.
Cc1cc(Br)ccc1NC(=O)CN(C)C(=O)c1ccc2ccccc2n1	-2.2%	-0.5%	12.1%	-12.4%	8.9%
O=C1c2ccccc2NC(c2ccc([N+](=O)[O-])cc2)N1O (configuration not stated)	2.9%	10µM*	10.8%	-58.9%	-1.3%
Cc1ccc(NC(=O)COc2ccc(N3CC(C(N)=O)CC3=O)cc2)c(C)c1 (configuration not stated)	3.3%	1.7%	6.6%	-2.9%	-1.1%
COc1ccc(C(=O)c2ccsc2N)cc1	9.9%	2.0%	16.1%	11.2µM*	11.3%
OC(c1cccc(OCc2ccccc2)c1)c1nnc(-c2ccccc2)o1 (configuration not stated)	-3.2%	10µM*	3.0%	-52.9%	-11.8%
SMILES	GLP1R cytotox	GLP-1R inv ag	GLP1R ag	BRCA1 expr act	Mito fusion yeast
O=C(Cc1cccs1)Nc1ccc(S(=O)(=O)N2CCCCC2)cc1	-25.7%	10µM*	6.5%	-23.7%	14.1%
CCOC(=O)N1CCN(c2c(NCCCN(C)c3ccccc3)c(=O)c2=O)CC1	2.9%	0.8%	-5.2%	-20.8%	-0.7%
O=C(NN=C1CCCC1)c1[nH]c2ccc(Cl)cc2c1-c1ccccc1	?	3.16µM*	20.6%	-71.2%	26.5%
COc1ccc(NS(=O)(=O)c2ccc3[nH]c4c(c3c2)CCCCCC4)cc1	-4.2%	?	.	.	.
Fc1ccccc1-c1[nH]ncc1-c1nnnn1-c1ccccc1	-4.1%	-12.3%	-1.0%	0.6%	0.9%
Clc1ccc(-c2nnc(NC3=NCCCCC3)o2)cc1	-3.8%	4.47µM*	-17.7%	?	-0.9%
CCOC(=O)C1CCCN(C(=O)c2cc(C(C)(C)C)nn2C)CC1 (configuration not stated)	-5.9%	-1.9%	-4.4%	5.2%	.
COc1ccc(N/N=C(/N=Nc2nc(C)cc(=O)[nH]2)c2ccccc2)cc1	3.98µM*	?	0.3%	-34.0%	-1.7%
Cn1cccc1C(=O)C(=O)Nc1ccc(F)c(F)c1	-9.7%	11.9%	6.3%	5.62µM*	1.0%
CCOc1ccc(C(=O)CSc2nnc(C3CC3)n2C)cc1	-5.1%	0.0%	-6.1%	21.0%	-0.2%
CC(O)[C@H](NC(=O)C1(c2ccccc2)CCN(C(=O)OC(C)(C)C)CC1)C(=O)O (some centres not stated)	-10.2%	-3.5%	-9.5%	-1.0%	7.0%
CC(C)CCSc1nc(N)c(C#N)cc1C#N	19.5%	-17.2%	4.3%	21.5%	11.2µM*
O=C(c1cc(F)ccc1F)C1CCCN(C(=O)c2cccs2)C1 (configuration not stated)	2.2%	?	14.3%	-8.7%	7.7%
CCCSc1nc2c(cnn2-c2ccccc2)c(=O)n1N	15.8%	?	12.5%	0.0%	0.1%
CC(=O)c1sc(Nc2cccc(C)c2)nc1C	4.0%	13.9%	16.9%	25.6%	0.7%
O=C(CN1C(=O)C2CCCCC2C1=O)Nc1cccc(C(F)(F)F)c1 (configuration not stated)	-9.4%	?	-11.6%	-2.1%	.
COc1ccc(N(Cc2cccs2)C(=O)Nc2cccc(Cl)c2)cc1	-1.0%	10µM*	.	.	.
COc1ccc(CCNC(=O)CCn2c(=O)c3ccccc3n(CC(=O)Nc3cccc(C)c3)c2=O)cc1OC	4.9%	-16.3%	0.5%	13.9%	.
c1ccc(SCc2nc3ccccc3s2)nc1	-3.7%	-15.3%	10.0%	3.16µM*	-8.4%

Source: PubChem BioAssay (National Center for Advancing Translational Sciences (NCATS))
